Test systems include HCT-15 colon; HT29 colon; SNB-75 CNS; SNB-19 CNS; U251 CNS; PC-3 prostate; SK-MEL-5 melanoma; UACC-62 melanoma; LOX IMVI melanoma; SK-MEL-28 melanoma; EKVX NSCLC; SN12C renal; UO-31 renal; TK-10 renal; ACHN renal; A498 renal; CCRF-CEM leukemia; MOLT-4 leukemia; CAKI-1 renal.
Common to all, as to test: NCI-60 one-dose screen, 48 h (100 = growth as untreated, 0 = no growth, -100 = all killed)
Conditions in all cases: 10 µM unless noted

From PubChem BioAssay (NCI) come the findings set out here.

About 83,000 compounds went through this panel and 20% of them were active in at least one assay; those are over-represented in the sample as a whole.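 Cells were grown in 96-well plates and exposed to the test compound at a single concentration for 48 hours; results are reported as percent growth, with values below 10 considered active.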 Values without a mark were called inactive. Calls of active or inactive are those of the source.

On to `CO[C@H]1C[C@@H]2CC[C@@H](C)[C@@](O)(O2)C(=O)C(=O)N2CCCC[C@H]2C(=O)O[C@H]([C@H](C)C[C@@H]2CC[C@@H](O)[C@H](OC)C2)CC(=O)[C@H](C)/C=C(\C)[C@@H](O)[C@@H](OC)C(=O)[C@H](C)C[C@H](C)\C=C/C=C/C=C/1C`, for which the growth in the experiment on HCT-15 colon was 30.2%; with HT29 colon it was 18.7%; with SNB-75 CNS it was 11%; in the experiment with SNB-19 CNS, 39.4%; in the experiment with U251 CNS, 23.4%; with PC-3 prostate, 32.6%. Moreover, the growth in the experiment with SK-MEL-5 melanoma is 14.2%; in the experiment on UACC-62 melanoma, 39.2%; with LOX IMVI melanoma, 26.7%; in the experiment on SK-MEL-28 melanoma, 38.8%; in the experiment with EKVX NSCLC, 35.8%; in the experiment with SN12C renal, 44.3%. The growth in the experiment with UO-31 renal is 20.7%; in the experiment on TK-10 renal, 43.5%; with ACHN renal it was 39.5%; in the experiment with A498 renal, 13.8%; with CCRF-CEM leukemia, 22.1%; with MOLT-4 leukemia it was 6.08% (active).

Consider `Cc1ccc(-n2nc(C(C)(C)C)cc2NC(=O)NCc2cc(F)ccc2Oc2ccc3c(cnn3CCO)c2)cc1`, for which the growth is 17.5% with HCT-15 colon; 5.67% (active) with HT29 colon; 32.7% with SNB-75 CNS; 48.1% in the experiment with SNB-19 CNS; 31.3% in the experiment with U251 CNS; 33.5% in the experiment on PC-3 prostate. The growth in the experiment on SK-MEL-5 melanoma was -19.5% (active); in the experiment with UACC-62 melanoma, 7.75% (active); with LOX IMVI melanoma it was 5.06% (active); in the experiment with SK-MEL-28 melanoma, 0.876% (active); with EKVX NSCLC, 39.7%; with SN12C renal, 19.5%. Besides, the growth is -6.07% (active) in the experiment on UO-31 renal; 4.78% (active) with TK-10 renal; 11.7% in the experiment with ACHN renal; 20.2% with CAKI-1 renal; 20% in the experiment on CCRF-CEM leukemia; 3.32% (active) with MOLT-4 leukemia.

Consider `CN1CC[C@@H](c2c(O)cc(O)c3c(=O)cc(-c4ccccc4Cl)oc23)[C@@H]1CO`, for which the growth with HCT-15 colon is 3.39% (active); in the experiment with HT29 colon it was -12.6% (active); with SNB-75 CNS, -63.9% (active); with SNB-19 CNS, 10.2%; with U251 CNS, 4.32% (active); with PC-3 prostate, 1.22% (active). For the same compound, the growth is -9% (active) with SK-MEL-5 melanoma; -51.4% (active) in the experiment with UACC-62 melanoma; 6.25% (active) with LOX IMVI melanoma; -25.6% (active) in the experiment with SK-MEL-28 melanoma; 0.493% (active) in the experiment with EKVX NSCLC; 12.4% in the experiment on SN12C renal. The growth is -5.4% (active) in the experiment with UO-31 renal; 5.71% (active) with TK-10 renal; 4.44% (active) in the experiment on ACHN renal; 5.86% (active) in the experiment on CAKI-1 renal; 13.4% in the experiment on CCRF-CEM leukemia; 1.59% (active) with MOLT-4 leukemia.

Consider `COc1cc(Nc2ncc3c(n2)-c2ccc(Cl)cc2C(c2c(F)cccc2OC)=NC3)ccc1C(=O)O`, for which the growth in the experiment with HCT-15 colon is 37.2%; in the experiment with HT29 colon it was 40.7%; in the experiment with SNB-75 CNS it was 91.6%; in the experiment on SNB-19 CNS it was 74.1%; with U251 CNS, 51.6%; in the experiment on PC-3 prostate it was 60.7%. Besides, the growth in the experiment on SK-MEL-5 melanoma is 67.8%; with UACC-62 melanoma, 64.6%; in the experiment with LOX IMVI melanoma, 35.9%; with SK-MEL-28 melanoma, 84.7%; in the experiment with EKVX NSCLC, 89.9%; with SN12C renal it was 72.6%. The growth in the experiment with UO-31 renal is 51.7%; in the experiment with TK-10 renal, 63.9%; in the experiment with ACHN renal it was 64.4%; in the experiment on A498 renal, 63.2%; with CCRF-CEM leukemia, 47.2%; in the experiment on MOLT-4 leukemia it was 52.8%.

On to `COc1cc2c(cc1OCCCN1Cc3ccc(OCCCCC(=O)N4CCC(CCN5CCCC5)CC4)cc3C1)N=C(N)C21CCCC1`, for which the growth was 102% in the experiment with HCT-15 colon; 9.48% (active) in the experiment on HT29 colon; 60.3% in the experiment with SNB-75 CNS; 103% in the experiment on SNB-19 CNS; 79.2% in the experiment on U251 CNS; 79.9% in the experiment on PC-3 prostate. Also, the growth with SK-MEL-5 melanoma is 55.3%; in the experiment on UACC-62 melanoma it was 106%; in the experiment with LOX IMVI melanoma, 64%; in the experiment on SK-MEL-28 melanoma, 97.9%; with EKVX NSCLC, 96.9%; in the experiment with SN12C renal, 95.3%. In addition, the growth in the experiment with UO-31 renal is 93.7%; in the experiment on TK-10 renal, 99.3%; in the experiment on ACHN renal, 110%; with CAKI-1 renal it was 93.9%; with CCRF-CEM leukemia, 61.3%; with MOLT-4 leukemia, 44.8%.

Turning to `CO[C@H]1C[C@@H]2CC[C@@H](C)[C@@](O)(O2)C(=O)C(=O)N2CCCC[C@H]2C(=O)O[C@H]([C@H](C)C[C@@H]2CC[C@@H](OC(=O)C(C)(CO)CO)[C@H](OC)C2)CC(=O)[C@H](C)/C=C(\C)[C@@H](O)[C@@H](OC)C(=O)[C@H](C)C[C@H](C)\C=C/C=C/C=C/1C`, the growth in the experiment on HCT-15 colon was 27.3%; in the experiment on HT29 colon, 4.55% (active); in the experiment with SNB-75 CNS, -0.0597% (active); in the experiment with SNB-19 CNS, 30.6%; with U251 CNS, 19.4%; in the experiment on PC-3 prostate it was 18.1%. The growth was 12.9% in the experiment with SK-MEL-5 melanoma; 31.5% in the experiment with UACC-62 melanoma; 22.5% with LOX IMVI melanoma; 34.2% in the experiment with SK-MEL-28 melanoma; 36.8% in the experiment on EKVX NSCLC; 34.8% in the experiment on SN12C renal. Moreover, the growth in the experiment with UO-31 renal was 15.3%; in the experiment with TK-10 renal it was 26.1%; in the experiment with ACHN renal, 32.6%; in the experiment on A498 renal, 8.36% (active); with CCRF-CEM leukemia, 16.2%; with MOLT-4 leukemia, 0.877% (active).
